The list is not random: actives were taken first. Their share in the collection is about 6.2%.
KB-V1 MDR tox = kills drug-selected multidrug resistant KB-V1 cells | KB-V1 MDR cells viability, CellTiter-Glo, 72 h | Potency, µM (top dose mostly 46.1 µM), actives largely listed as cytotoxic | actives 3.4% (n = 400,000) | AID 1347076; note: nearly all actives have a fitted effect of over 60% in size
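Readout: CellTiter-Glo luminescence, 10 min after addition. Cells: KB-V1 MDR subline, 72 h at 37 degrees C with compound. Analysis: corrected, normalized data fitted to concentration-effect curves.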
HT1080 IDH1KD tx = HT-1080 IDH1 knockdown cell toxicity (counter line) | AID 686971 | actives 2% (n = 360,000) | Potency, µM (doses to about 46.1 µM), actives largely listed as cytotoxic | HT-1080 IDH1 knockdown viability, ATP luminescence, 48 h
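Using the IDH1-knockdown HT-1080 line run in the same batch and compound series as the NT line, viability after 48 h at 37 °C was determined by CellTiter-Glo luminescence and expressed as % activity.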
KB-3-1 tox = kills parental KB-3-1 adenocarcinoma cells. KB-3-1 viability, CellTiter-Glo ATP luminescence, 72 h. Potency, µM (series often up to 46.1 µM), hits mostly cytotoxic. actives 1.4% (n = 400,000); note: nearly all actives have a fitted effect of over 60% in size
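Cells are dispensed, compounds pinned in, plates held at 37 °C for 72 h, then CellTiter-Glo is added and luminescence read after 10 minutes. Cell line: parental KB-3-1 in phenol-red-free DMEM, 10% FBS.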
S2 tox = reduces viability in counter-screen for ATXN expression inhibitors. AID 651635. S2 cells (HEK-293 line with an ATXN2-luciferase reporter) viability, CellTiter-Fluor protease fluorescence, 24 h. actives 0.49% (n = 400,000). Potency, µM (doses to about 56.7 µM), hits mostly cytotoxic; note: nearly all actives have a fitted effect of over 40% in size
ATXN2 expr inh = ATXN2 expression inhibition; Potency, µM (series often up to 57 µM), actives largely listed as inhibitors; actives 0.72% (n = 360,000); AID 1745845; HEK-293 ATXN2-luciferase reporter, luminescence, 24 h; note: nearly all actives have a fitted effect of over 55% in size
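ATXN2-luciferase reporter cells (luciferase flanked by upstream and downstream ATXN2 gene portions) were treated 24 h at 37 °C with compounds at up to 57 uM. SteadyGlo luminescence gave expression; GF-AFC fluorescence gave viability.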
HT1080NT lethal = kills 2HG-producing HT-1080-NT fibrosarcoma cells; HT-1080-NT fibrosarcoma viability, CellTiter-Glo ATP luminescence, 48 h; Potency, µM (titrated, usually from 46.1 µM), actives largely listed as cytotoxic; actives 1.6% (n = 360,000);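 note: NT is the 2HG producing partner of a matched IDH1 knockdown line; nearly all actives have a fitted effect of over 55% in size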
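Viability by CellTiter-Glo luminescence after 48 h compound exposure at 37C of HT-1080-NT cells (750/well, RPMI, 5% FBS). % activity scaled between DMSO wells and medium-only wells, then curve-fitted and categorized by curve class.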
SK-N-SH 3D tox = kills SK-N-SH neuroblastoma spheroids in orthogonal 3D test. actives 70% (n = 65). shares compounds with ATXN2 expr inh. AID 1347135. SK-N-SH 3D spheroid viability, PI/Hoechst imaging, 72 h. Potency, µM (top dose mostly 30.7 µM), hits mostly inhibitors
SJGBM2 3D viab = lowers viability of SJ-GBM2 3D spheroids | shares compounds with ATXN2 expr inh | SJ-GBM2 3D spheroid viability, PI/Hoechst imaging, 72 h | Potency, µM (top dose mostly 30.7 µM), usual class: inhibitors | actives 80% (n = 65) | AID 1347136
Daoy 3D tox = kills Daoy spheroids in orthogonal 3D test; shares compounds with ATXN2 expr inh; Daoy 3D spheroid viability, PI/Hoechst imaging, 72 h; Potency, µM (top dose mostly 30.7 µM), hits mostly inhibitors; actives 50% (n = 65); AID 1347137
TC32 3D casp = TC32 spheroid caspase-3/7 activation, orthogonal screen | shares compounds with ATXN2 expr inh | TC32 3D spheroids, caspase-3/7 fluorescence imaging, 24 h | Potency, µM (highest dose often 30.7 µM), most hits filed as inhibitors | actives 30% (n = 65) | AID 1347138
TC32 3D tox = TC32 3D spheroid viability loss; AID 1347139; shares compounds with ATXN2 expr inh; Potency, µM (doses to about 30.7 µM), actives largely listed as inhibitors; actives 60% (n = 65); TC32 3D spheroid viability, PI/Hoechst imaging, 72 h
MG63 spheroid = reduced viability of MG-63 (6-TG R) 3D spheroids, orthogonal test; shares compounds with ATXN2 expr inh; MG-63 (6-TG R) 3D spheroid viability, PI/Hoechst imaging, 72 h; Potency, µM (doses to about 30.7 µM), hits mostly inhibitors; actives 50% (n = 65); AID 1347140
RD 3D tox = RD 3D spheroid viability loss | shares compounds with ATXN2 expr inh | RD rhabdomyosarcoma 3D spheroid viability, PI/Hoechst imaging, 72 h | Potency, µM (titrated, usually from 30.7 µM), actives largely listed as inhibitors | actives 50% (n = 65) | AID 1347141
A number is an active result; - = inactive; ? = inconclusive; . = not tested or not shown. Calls come from the whole dose curve; as a rule, active = well fitted curve in the direction sought with a large enough effect; inconclusive = small, poorly fitted or top-dose-only effect, or another doubt; inactive = no such curve, though single readings can be large; an effect the other way counts as inactive or inconclusive.

SMILES | KB-V1 MDR tox | HT1080 IDH1KD tx | KB-3-1 tox | S2 tox | ATXN2 expr inh | HT1080NT lethal | SK-N-SH 3D tox | SJGBM2 3D viab | Daoy 3D tox | TC32 3D casp | TC32 3D tox | MG63 spheroid | RD 3D tox
C[C@@]12O[C@@H](C[C@]1(O)CO)n1c3ccccc3c3c4c(c5c6ccccc6n2c5c31)CNC4=O | . | . | . | . | 3.06µM | . | 1.44µM | 0.144µM | 1.14µM | 2.56µM | 5.11µM | 12.8µM | 8.1µM
O=C1CC(c2cccc(Cl)c2Cl)c2cc3c(cc2N1)OCCO3 (centres undefined) | - | . | ? | - | - | . | . | . | . | . | . | . | .
COC(=O)Nc1nc2ccc(S(=O)c3ccccc3)cc2[nH]1 (centres undefined) | . | . | . | ? | - | . | ? | 0.574µM | ? | ? | 0.644µM | ? | ?
CCn1c(=O)sc2cc(NC(=O)c3cccc(OC)c3)ccc21 | - | . | - | ? | - | . | . | . | . | . | . | . | .
CCN(CC)C1Oc2cc3c(cc2C(c2cccc(OC)c2O)C1C)OCO3 (centres undefined) | ? | ? | ? | ? | - | ? | . | . | . | . | . | . | .
CCCCc1nc2cc(C=CC(=O)NO)ccc2n1CCN(CC)CC | . | . | . | . | - | . | 0.511µM | 0.909µM | 1.62µM | ? | 1.44µM | 6.44µM | 1.62µM
Nc1ccn([C@@H]2O[C@H](CO)[C@H](O)C2(F)F)c(=O)n1 | . | . | . | . | 0.217µM | . | ? | 0.144µM | ? | - | 0.323µM | 0.574µM | ?
Cc1c2oc3c(C)ccc(C(=O)N[C@@H]4C(=O)N[C@H](C(C)C)C(=O)N5CCC[C@H]5C(=O)N(C)CC(=O)N(C)[C@@H](C(C)C)C(=O)O[C@@H]4C)c3nc-2c(C(=O)N[C@@H]2C(=O)N[C@H](C(C)C)C(=O)N3CCC[C@H]3C(=O)N(C)CC(=O)N(C)[C@@H](C(C)C)C(=O)O[C@@H]2C)c(N)c1=O | . | . | . | ? | 1µM | . | 0.0029µM | 0.0181µM | 0.0256µM | ? | 0.0323µM | 0.0288µM | 0.0204µM
CC(C)(O)Cn1c(NC(=O)c2ccc(-c3cn[nH]c3)s2)nc2cc(CN3CCOCC3)ccc21 | . | . | . | . | 6.11µM | . | 0.228µM | 0.228µM | 0.644µM | 1.28µM | 1.02µM | 1.44µM | 0.323µM
Cc1cc(=O)c2cc(C(=O)Nc3ccccc3)ccc2[nH]1 | - | . | - | - | - | . | . | . | . | . | . | . | .
O=C1CCc2cc(S(=O)(=O)Nc3cccc(B(O)O)c3)ccc2N1 | - | . | - | . | . | . | . | . | . | . | . | . | .
COc1cccc2c1C(=O)c1c(O)c3c(c(O)c1C2=O)C[C@@](O)(C(=O)CO)C[C@@H]3O[C@H]1C[C@H](N)[C@H](OC2CCCCO2)[C@H](C)O1 (some centres undefined) | ? | . | ? | . | 1.53µM | . | 0.287µM | 0.722µM | 1.44µM | 1.44µM | 1.02µM | ? | ?
COCCn1c(-c2ccc(SC)cc2)nc2c1c(=O)[nH]c(=O)n2CC(C)C | ? | - | - | - | - | - | . | . | . | . | . | . | .
COC1=C2C[C@@H](C)C[C@H](OC)[C@@H](O)[C@@H](C)C=C(C)[C@H](OC(N)=O)[C@@H](OC)C=CC=C(C)C(=O)NC(=CC1=O)C2=O | . | . | . | . | 0.769µM | . | 1.62µM | 1.62µM | 6.44µM | ? | 1.14µM | - | 0.722µM
